# Source: PubChem BioAssay (NCATS)
# Results filed as inconclusive are left out. Entries that show only a call come without a potency. Activity calls are given as the source filed them. Unless noted, calls come from the whole dose curve; as a rule, active = well fitted curve in the direction sought with a large enough effect; inconclusive = small, poorly fitted or top-dose-only effect, or another doubt; inactive = no such curve, though single readings can be large; an effect the other way counts as inactive or inconclusive.
# Key:
# [1] = Viability counterscreen for antagonist of constitutive androstane receptor (CAR) against the NCATS DSHEA and TCM libraries (AID 1794837); conditions: CAR reporter cell line viability counterscreen, qHTS; series mostly up to 40 µM;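 note: compound exposure lasted 24 h before viability reading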
# Summary of the method: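 Cell viability, CellTiter-Fluor, Ex/Em 405/540 nm, 1 h at 37C. HepG2-CYP2B6-hCAR, 2,500 cells/well; cpds + CITCO 48 uM final (antagonist mode), 24 h, 37C/5% CO2.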
# [2] = Viability counterscreen for agonist of constitutive androstane receptor (CAR) against the NCATS DSHEA and TCM libraries (AID 1794838); conditions: HepG2 cell viability counterscreen, CAR agonist assay, co-treated with 0.75 µM CAR antagonist; series mostly up to 40 µM
# Summary of the method: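 Viability by CellTiter-Fluor fluorescence, 405/540 nm, after 1 h at 37C. HepG2-CYP2B6-hCAR cells were exposed 24 h to test substances in presence of 0.75 uM PK11195 (final).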
# [3] = target: Nuclear receptor subfamily 1 group I member 3 (Homo sapiens) (UniProt Q14994); test: Primary qHTS for agonist of constitutive androstane receptor (CAR) against the NCATS DSHEA and TCM libraries (AID 1794839); conditions: CAR agonist reporter cells, qHTS luminescence, CAR antagonist co-added at 0.75 µM; series mostly up to 40 µM; note: potency is the fitted concentration of half-maximal effect
# Summary of the method: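 Luminescence from ONE-Glo luciferase was the agonist read-out in HepG2-CYP2B6-hCAR cells exposed 24 h to test substances. Wells also held the CAR antagonist PK11195 at 0.75 µM final. Viability was by CellTiter-Fluor fluorescence.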
# [4] = HepG2 viability counterscreen (readout 2: ATP content) against the NCATS DSHEA and TCM libraries (AID 1794840); conditions: ATP content luminescence; series mostly up to 27.3 µM
# Summary of the method: (§1)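 1,000 HepG2 cells/well, 4 h attach; compounds ~24 h, 37C/5% CO2. Readout 1: GF-AFC 25 uM final, 30 min, fluorescence 380/510 nm. Readout 2: CellTiter-Glo, 30 min RT, luminescence.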
# [5] = HepG2 viability counterscreen (readout 1: protease activity) against the NCATS DSHEA and TCM libraries (AID 1794841); conditions: qHTS concentration series; series mostly up to 27.3 µM;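 note: cells exposed to compounds for about 24 h before the protease read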
# Summary of the method: as §1
# [6] = Quantitative High-Throughput drug screen in 47 multiple myeloma cell lines against the NCATS MIPE library collection: FR4_PLB cell viability assay (AID 1918924; note: nearly all actives have a fitted effect of over 35% in size; note: potency is the fitted concentration of half-maximal effect); conditions: FR4_PLB myeloma cells viability, CellTiter-Glo ATP, 48 h; series mostly up to 45.8 µM
# Summary of the method: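 Inhibition of cell viability is measured here. Each line was plated at 500 cells per well, treated with MIPE 4.0 drugs, kept 48 hours at 37C, then assayed for ATP content by CellTiter-Glo luminescence.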
# [7] = Quantitative High-Throughput drug screen in 47 multiple myeloma cell lines against the NCATS MIPE library collection: EJM_DSMZ cell viability assay (AID 1918926; note: nearly all actives have a fitted effect of over 30% in size; note: potency is the fitted concentration of half-maximal effect); conditions: EJM myeloma cell viability, CellTiter-Glo ATP, 48 h; series mostly up to 45.8 µM
# Summary of the method: (§2)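 CellTiter-Glo luminescence (ATP) after 48 h compound exposure, 37C/5% CO2; 500 cells/well; MIPE 4.0 approved/investigational drugs pinned in; DMSO = 100%, media only = 0% viability.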
# [8] = target: Guanidinoacetate N-methyltransferase (Homo sapiens) (UniProt Q14353); test: Confirmatory Screen for Target Class Profiling of Small Molecule Inhibitors of Methyltransferases (AID 1745852); conditions: MTase-Glo luminescence, SAH detection, recombinant enzyme; activity change, negative = inhibition: at 57.3 µM (top of the series) unless noted
# [9] = target: Nicotinamide N-methyltransferase (Homo sapiens) (UniProt P40261); test: as above; conditions: MTase-Glo luminescence, SAH detection, recombinant enzyme; measured here: NNMT max response; stronger effect = lower value
# [10] = target: Phenylethanolamine N-methyltransferase (Homo sapiens) (UniProt P11086); test: as above; conditions: MTase-Glo luminescence, SAH detection, recombinant enzyme; measured here: PNMT max response; stronger effect = lower value
# [11] = target: Glutathione peroxidase 1 (Homo sapiens) (UniProt P07203); test: Primary qHTS Assay for Inhibitors of Recombinant Selenoprotein Glutathione Peroxidase 1 (GPX1) (AID 1845191); conditions: recombinant GPX1, GR-coupled NADPH fluorescence, 15 min; series mostly up to 48.8 µM; note: nearly all actives have a fitted effect of over 65% in size
# Summary of the method: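 GR-coupled assay: compounds preincubated 30 min at room temperature with GPX1, then reaction started with CHP; final 10 nM GPX1, 1 mM GSH, 0.5 mM CHP, 0.5 mM NADPH, 100 nM GR, 0.01% BSA, pH 7.5 Tris buffer. NADPH fluorescence (340/450 nm) read at 0 and 15 min.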
# [12] = target: Phospholipid hydroperoxide glutathione peroxidase GPX4 (Homo sapiens) (UniProt P36969); test: Primary qHTS Assay for Inhibitors of Recombinant Selenoprotein Glutathione Peroxidase 4 (GPX4) (AID 1845192); conditions: recombinant GPX4, GR-coupled NADPH fluorescence, 15 min; series mostly up to 50 µM; note: nearly all actives have a fitted effect of over 65% in size
# Summary of the method: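 GR-coupled assay: recombinant GPX4 preincubated 30 min with compound at room temperature; final 200 nM GPX4, 1 mM GSH, 0.5 mM cumene hydroperoxide, 0.5 mM NADPH, 100 nM GR, 0.01% BSA, pH 7.5 Tris. NADPH fluorescence (340/450 nm) read at 0 and 15 min.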
# [13] = target: Luciferin 4-monooxygenase (Photinus pyralis) (UniProt P08659); test: Primary firefly luciferase (FLuc) qHTS assay for identification of artifact compounds. (AID 1845220); conditions: purified firefly luciferase, luminescence, 5 min; series mostly up to 54.1 µM; note: nearly all actives have a fitted effect of over 60% in size
# Summary of the method: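 Titrated compounds were incubated 15 min at RT, protected from light, with luciferin and ATP at 10 uM; reaction started with 10 nM FLuc, luminescence imaged at 5 min, and concentration-response fitted by Hill equation.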
# [14] = Primary fluorescence-based thiol-reactive (MSTI) qHTS assay for identification of artifact compounds. (AID 1845221); conditions: MSTI thiol-reactivity probe, 1 h; series mostly up to 53.8 µM; note: nearly all actives have a fitted effect of over 65% in size; note: potency is the fitted concentration of half-maximal effect
# Summary of the method: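 Curve-fitted percent inhibition (4-parameter Hill) derived from fluorescence, Ex 525/Em 598 nm, scaled with Acetyl-MSTI and MSTI; 1 h incubation at room temperature.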
# [15] = test system: Nanoluciferase (engineered Oplophorus gracilirostris luciferase); test: Primary Nanoluciferase (NLuc) qHTS assay for identification of artifact compounds. (AID 1845222); conditions: NLuc-conditioned medium, Nano-Glo luminescence, 5 min; series mostly up to 54.1 µM;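 note: NLuc secreted into diluted conditioned medium of S16 cells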
# Summary of the method: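 qHTS format, against NLuc in S16 cell-conditioned medium. Nano-Glo substrate 1:100 was added after 15 min at room temperature. Luminescence was taken after a further 5 min.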
# [16] = Primary redox qHTS assay for identification of artifact compounds. (AID 1845223); conditions: Amplex Red/HRP redox cycling with DTT, fluorescence; series mostly up to 53.8 µM
# Summary of the method: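 Amplex Red (25 uM) and HRP (250 mU/mL) in HBSS, with compounds for 15 min, then 250 uM DTT for 30 min, room temperature, dark. Fluorescence 525/598 nm read; normalized to DMSO and 10 uM DA3003; Hill fit.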
# [17] = Quantitative High-Throughput drug screen in 47 multiple myeloma cell lines against the NCATS MIPE library collection: Delta47_JCRB cell viability assay (AID 1918925; note: nearly all actives have a fitted effect of over 45% in size; note: potency is the fitted concentration of half-maximal effect); conditions: Delta47 myeloma viability, CellTiter-Glo ATP, 48 h; series mostly up to 45.8 µM
# Summary of the method: as §2
# [18] = NCATS anti-infectives library activity on HEK293 viability as a counter-qHTS vs the C. elegans viability qHTS (AID 1745854); conditions: HEK293 viability counter-screen; series mostly up to 41.8 µM
# Summary of the method: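 HEK293 cells, 1500 per well, exposed 24 hr at 37C in 5% CO2 to compounds in a 1:5 titration, up to 41.7 uM final. Viability read as CellTiter-Glo luminescence after 10 min at room temperature.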
# [19] = NCATS anti-infectives library activity on the primary C. elegans qHTS viability assay (AID 1745855; calls by dose curve); conditions: C. elegans worm area imaging, day 7; series mostly up to 41.8 µM
# Summary of the method: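 Viability is taken from GFP fluorescence of PE254-GFP-FLuc C. elegans imaged by laser cytometry over 7 days. Ten L1 worms per well grow at 21 °C on TOP10 E. coli capsules with titrated compound; levamisole marks toxicity.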
# [20] = target: Metallo-beta-lactamase type 2 (Klebsiella pneumoniae) (UniProt C7C422); test: qHTS to identify inhibitors of the New Delhi Metallo-beta-lactamase (NDM): assay validation screen against the NCATS LOPAC Collection (AID 1794843); conditions: NDM-1 enzyme, nitrocefin hydrolysis, absorbance 485 nm; series mostly up to 38.4 µM;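 note: nitrocefin turnover by NDM-1 measured as 485 nm absorbance at plateau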
# Summary of the method: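 Nitrocefin hydrolysis (50 uM substrate stock) by NDM-1, 2 nM final, was followed by 485 nm absorbance after compound preincubation; buffer was 50 mM HEPES pH 7.0, 1 uM ZnSO4, 0.01% Tween20.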
# Sequence of Phospholipid hydroperoxide glutathione peroxidase GPX4 (Homo sapiens) (P36969 whole entry, looked up): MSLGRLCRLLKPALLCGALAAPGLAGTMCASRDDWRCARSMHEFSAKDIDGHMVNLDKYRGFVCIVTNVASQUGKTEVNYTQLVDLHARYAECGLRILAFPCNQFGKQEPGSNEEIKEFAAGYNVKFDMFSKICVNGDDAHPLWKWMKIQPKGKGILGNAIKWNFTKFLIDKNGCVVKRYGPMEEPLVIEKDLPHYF
# Sequence of Glutathione peroxidase 1 (Homo sapiens) (P07203 whole entry, looked up): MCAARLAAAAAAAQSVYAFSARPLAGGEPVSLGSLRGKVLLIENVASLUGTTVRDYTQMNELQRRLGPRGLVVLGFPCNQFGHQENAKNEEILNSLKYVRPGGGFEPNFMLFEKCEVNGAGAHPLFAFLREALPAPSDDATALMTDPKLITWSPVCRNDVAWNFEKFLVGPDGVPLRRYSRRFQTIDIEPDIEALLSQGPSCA
# Sequence of Phenylethanolamine N-methyltransferase (Homo sapiens) (P11086 whole entry, looked up): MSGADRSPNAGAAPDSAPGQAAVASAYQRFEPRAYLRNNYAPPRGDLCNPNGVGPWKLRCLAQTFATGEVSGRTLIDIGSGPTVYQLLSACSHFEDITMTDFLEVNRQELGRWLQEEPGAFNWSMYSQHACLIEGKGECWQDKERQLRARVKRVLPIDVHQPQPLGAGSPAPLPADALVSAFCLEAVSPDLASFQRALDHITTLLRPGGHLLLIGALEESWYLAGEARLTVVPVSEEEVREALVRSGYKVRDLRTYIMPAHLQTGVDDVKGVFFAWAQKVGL
# Sequence of Metallo-beta-lactamase type 2 (Klebsiella pneumoniae) (C7C422 whole entry, looked up): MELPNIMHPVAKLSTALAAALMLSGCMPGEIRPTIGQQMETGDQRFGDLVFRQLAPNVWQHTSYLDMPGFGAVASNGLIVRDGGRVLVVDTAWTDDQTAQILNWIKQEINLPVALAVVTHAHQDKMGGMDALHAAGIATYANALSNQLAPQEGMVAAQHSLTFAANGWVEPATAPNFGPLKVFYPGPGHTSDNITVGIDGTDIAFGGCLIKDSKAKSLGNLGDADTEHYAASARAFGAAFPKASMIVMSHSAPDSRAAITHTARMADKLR
# Sequence of Nicotinamide N-methyltransferase (Homo sapiens) (P40261 whole entry, looked up): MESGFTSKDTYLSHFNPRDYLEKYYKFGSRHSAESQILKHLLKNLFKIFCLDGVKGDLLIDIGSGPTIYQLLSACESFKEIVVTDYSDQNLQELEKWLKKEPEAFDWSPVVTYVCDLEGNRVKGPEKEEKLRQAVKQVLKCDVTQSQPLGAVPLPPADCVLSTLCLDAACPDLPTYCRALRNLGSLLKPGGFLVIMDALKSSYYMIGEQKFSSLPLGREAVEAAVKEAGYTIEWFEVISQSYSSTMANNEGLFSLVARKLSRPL
# Sequence of Nuclear receptor subfamily 1 group I member 3 (Homo sapiens) (Q14994 whole entry, looked up): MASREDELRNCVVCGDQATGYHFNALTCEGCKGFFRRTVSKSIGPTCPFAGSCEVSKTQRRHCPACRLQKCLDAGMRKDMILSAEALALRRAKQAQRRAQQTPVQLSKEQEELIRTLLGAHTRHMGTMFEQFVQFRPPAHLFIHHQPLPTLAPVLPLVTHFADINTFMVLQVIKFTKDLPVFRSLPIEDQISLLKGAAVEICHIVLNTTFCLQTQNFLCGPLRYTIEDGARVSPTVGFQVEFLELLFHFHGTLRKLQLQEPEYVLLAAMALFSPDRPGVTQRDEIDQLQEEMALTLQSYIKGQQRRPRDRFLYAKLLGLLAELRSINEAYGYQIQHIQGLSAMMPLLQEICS
smiles,measurement,setting,value
O=c1c(-c2ccc(O)cc2)coc2cc(O[C@@H]3O[C@H](CO)[C@H](O)[C@H](O)[C@H]3O)ccc12,outcome,[1],inactive
same,outcome,[2],inactive
same,Potency,[3],10 µM (active)
same,outcome,[4],inactive
same,outcome,[5],inactive
same,Potency,[6],inactive
same,Potency,[7],inactive
NC(=O)c1cnc(-c2ccc(C3(N)CCC3)cc2)c(-c2ccccc2)c1,"activity change, negative = inhibition",[8],0.723%
same,activity,[9],-51.4%
same,activity,[10],-17.2%
same,Potency,[11],inactive
same,Potency,[12],inactive
same,Potency,[13],inactive
same,Potency,[14],inactive
same,Potency,[15],inactive
same,outcome,[16],inactive
same,Potency,[6],inactive
same,Potency,[17],6.62 µM (active)
same,Potency,[7],1.66 µM (active)
CN1CCN(CCOc2cc(OC3CCOCC3)c3c(Nc4c(Cl)ccc5c4OCO5)ncnc3c2)CC1,"activity change, negative = inhibition",[8],-0.0396%
same,activity,[9],-34.6%
same,activity,[10],-10.6%
same,outcome,[18],inactive
same,Potency,[11],inactive
same,Potency,[12],inactive
same,Potency,[13],inactive
same,Potency,[14],inactive
same,Potency,[15],inactive
same,Potency,[6],18.7 µM (active)
same,Potency,[17],23.5 µM (active)
NC(=O)[C@@H](CCC(F)(F)F)N(Cc1ccc(-c2ncon2)cc1F)S(=O)(=O)c1ccc(Cl)cc1,outcome,[18],inactive
same,Potency,[19],inactive
same,Potency,[11],inactive
same,Potency,[12],inactive
same,Potency,[6],16.6 µM (active)
same,Potency,[7],20.9 µM (active)
O=C1NCC2(CCN(CCc3ccccc3)CC2)O1,Potency,[20],inactive
same,Potency,[11],inactive
same,Potency,[12],inactive
CC(=O)N[C@@H](CS)C(=O)O,outcome,[18],inactive
same,Potency,[20],inactive
same,Potency,[11],inactive
same,Potency,[12],inactive
COc1cccc2c1CCCC2CCCN1CCN(C2CCCCC2)CC1 (stereo not given),Potency,[19],inactive
same,Potency,[11],inactive
same,Potency,[12],inactive
same,Potency,[6],23.5 µM (active)
same,Potency,[17],16.6 µM (active)
COc1ccc(-c2coc3cc(O)ccc3c2=O)cc1,outcome,[4],inactive
same,outcome,[5],inactive
same,Potency,[7],inactive
Cn1c(N2CCCCS2(=O)=O)nc(C(=O)NCc2ccc(F)cc2)c(O)c1=O,outcome,[18],inactive
same,Potency,[11],inactive
same,Potency,[12],inactive
same,Potency,[13],inactive
same,Potency,[14],1.34 µM (active)
same,Potency,[15],inactive
same,outcome,[16],inactive
same,Potency,[17],inactive
same,Potency,[7],inactive
